Article PMC7862700, “An all-to-all approach to the identification of sequence-specific readers for epigenetic DNA modifications on cytosine”

Legend:
Assay in all cases: DAPPL (digital affinity profiling via proximity ligation, sequencing); 10 mM Tris-HCl pH 7.5, 50 mM NaCl, 1 mM DTT, 4% glycerol, room temperature, 30 min; GST-TFs on glutathione beads, 16-mer random dsDNA library, 0.1% formaldehyde crosslink after washing; high values mean tight binding
Conditions in all cases: protein: recombinant; tags: N-terminal GST; dsDNA, one strand shown
ERF = molecular target: T1, ERF (Homo sapiens, UniProt P50548 1-548)
T1 sequence: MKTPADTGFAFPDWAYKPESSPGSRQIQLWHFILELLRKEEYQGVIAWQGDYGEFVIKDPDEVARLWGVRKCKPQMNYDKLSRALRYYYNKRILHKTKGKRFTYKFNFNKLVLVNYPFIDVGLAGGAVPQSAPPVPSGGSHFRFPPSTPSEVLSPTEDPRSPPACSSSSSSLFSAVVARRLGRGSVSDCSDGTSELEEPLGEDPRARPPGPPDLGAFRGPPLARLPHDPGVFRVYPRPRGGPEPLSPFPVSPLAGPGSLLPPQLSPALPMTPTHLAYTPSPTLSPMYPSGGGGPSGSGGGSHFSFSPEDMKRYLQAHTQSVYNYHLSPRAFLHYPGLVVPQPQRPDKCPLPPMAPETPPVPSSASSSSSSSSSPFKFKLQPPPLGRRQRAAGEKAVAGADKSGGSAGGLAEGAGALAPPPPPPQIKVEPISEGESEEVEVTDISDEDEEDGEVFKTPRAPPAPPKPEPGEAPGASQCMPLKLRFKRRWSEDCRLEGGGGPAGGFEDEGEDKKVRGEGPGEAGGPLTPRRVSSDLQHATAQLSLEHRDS
In short: (§1)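 Human transcription factors fused to GST were expressed in yeast, captured on glutathione beads, given DNA barcodes and pooled with a GST-only negative control. Pools were incubated with 200 nmole of a 16-mer random double-stranded DNA library in Tris/NaCl/DTT/glycerol buffer at room temperature for 30 min. They were then washed, crosslinked with 0.1% formaldehyde, proximity-ligated (BsaI/T4 ligase, 1 h, 37 °C), PCR-amplified and sequenced on an Illumina NextSeq500. Binding signal is each 6-mer's read frequency for a factor divided by its frequency for the GST control.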

ETV3L = molecular target: T2, ETV3L (Homo sapiens, UniProt Q6ZN32 1-361)
T2 sequence: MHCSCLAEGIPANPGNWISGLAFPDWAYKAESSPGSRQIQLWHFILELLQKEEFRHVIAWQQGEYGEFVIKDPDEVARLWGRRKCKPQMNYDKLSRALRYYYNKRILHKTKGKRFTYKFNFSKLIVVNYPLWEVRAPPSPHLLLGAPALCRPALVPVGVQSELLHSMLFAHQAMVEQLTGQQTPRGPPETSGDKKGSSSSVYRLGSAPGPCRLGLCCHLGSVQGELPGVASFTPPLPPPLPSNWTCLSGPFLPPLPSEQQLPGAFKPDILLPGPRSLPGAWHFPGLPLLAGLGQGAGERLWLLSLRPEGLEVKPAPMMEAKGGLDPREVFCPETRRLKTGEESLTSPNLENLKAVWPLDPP
In short: as §1

ETS2 = molecular target: T3, ETS2 (Homo sapiens, UniProt P15036 1-469)
T3 sequence: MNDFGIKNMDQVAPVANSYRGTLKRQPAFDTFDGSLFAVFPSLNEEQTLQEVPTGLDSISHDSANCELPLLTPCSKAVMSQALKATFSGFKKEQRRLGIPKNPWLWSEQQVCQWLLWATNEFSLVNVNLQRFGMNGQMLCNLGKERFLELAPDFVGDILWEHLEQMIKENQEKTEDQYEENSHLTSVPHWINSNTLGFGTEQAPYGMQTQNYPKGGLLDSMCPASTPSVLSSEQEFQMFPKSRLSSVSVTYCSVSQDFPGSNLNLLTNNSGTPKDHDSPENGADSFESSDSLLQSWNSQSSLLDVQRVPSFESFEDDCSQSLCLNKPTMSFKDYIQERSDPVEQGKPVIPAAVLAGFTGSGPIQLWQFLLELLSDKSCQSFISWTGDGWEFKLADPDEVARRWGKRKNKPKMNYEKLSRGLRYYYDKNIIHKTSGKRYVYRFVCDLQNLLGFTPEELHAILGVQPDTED
In short: as §1

SPDEF = molecular target: T4, SPDEF (Homo sapiens, UniProt O95238 1-335)
T4 sequence: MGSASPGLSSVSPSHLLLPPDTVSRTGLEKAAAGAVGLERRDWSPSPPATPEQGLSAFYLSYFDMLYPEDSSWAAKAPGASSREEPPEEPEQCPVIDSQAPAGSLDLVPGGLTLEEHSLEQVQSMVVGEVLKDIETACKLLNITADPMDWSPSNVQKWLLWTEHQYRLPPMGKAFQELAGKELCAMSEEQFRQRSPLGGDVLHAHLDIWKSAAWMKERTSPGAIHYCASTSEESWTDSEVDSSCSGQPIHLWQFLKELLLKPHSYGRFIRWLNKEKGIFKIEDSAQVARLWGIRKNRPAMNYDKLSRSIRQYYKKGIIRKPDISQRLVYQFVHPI
In short: as §1

ETV7 = molecular target: T5, ETV7 (Homo sapiens, UniProt Q9Y603 1-341)
T5 sequence: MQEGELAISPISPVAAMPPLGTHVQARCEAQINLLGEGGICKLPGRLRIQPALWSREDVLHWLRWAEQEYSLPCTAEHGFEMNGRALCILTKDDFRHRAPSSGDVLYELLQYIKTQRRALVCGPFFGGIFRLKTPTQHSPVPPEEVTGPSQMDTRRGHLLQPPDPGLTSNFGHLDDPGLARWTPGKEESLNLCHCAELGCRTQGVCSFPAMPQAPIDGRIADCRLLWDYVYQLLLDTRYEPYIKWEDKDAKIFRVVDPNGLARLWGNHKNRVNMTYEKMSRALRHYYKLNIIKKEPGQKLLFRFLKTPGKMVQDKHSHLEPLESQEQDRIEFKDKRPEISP
In short: as §1

ELF5 = molecular target: T6, ELF5 (Homo sapiens, UniProt Q9UKW6-2 1-255)
T6 sequence: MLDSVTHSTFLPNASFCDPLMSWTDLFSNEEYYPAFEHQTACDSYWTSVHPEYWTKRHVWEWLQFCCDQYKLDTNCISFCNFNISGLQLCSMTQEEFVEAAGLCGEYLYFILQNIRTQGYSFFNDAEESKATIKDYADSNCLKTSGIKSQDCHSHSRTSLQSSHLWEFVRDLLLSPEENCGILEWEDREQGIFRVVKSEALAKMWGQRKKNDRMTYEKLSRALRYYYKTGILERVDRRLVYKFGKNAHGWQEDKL
In short: as §1

ETV3 = molecular target: T7, ETV3 (Homo sapiens, UniProt P41162-2 1-143)
T7 sequence: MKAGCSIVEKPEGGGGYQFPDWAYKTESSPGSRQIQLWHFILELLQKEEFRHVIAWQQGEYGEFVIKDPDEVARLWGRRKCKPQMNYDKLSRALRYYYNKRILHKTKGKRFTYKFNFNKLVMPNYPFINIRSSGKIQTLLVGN
In short: as §1

ETV6 = ETV6 (Homo sapiens, UniProt P41212 1-452)
In short: as §1

Sequence of ETV6 (P41212 whole entry): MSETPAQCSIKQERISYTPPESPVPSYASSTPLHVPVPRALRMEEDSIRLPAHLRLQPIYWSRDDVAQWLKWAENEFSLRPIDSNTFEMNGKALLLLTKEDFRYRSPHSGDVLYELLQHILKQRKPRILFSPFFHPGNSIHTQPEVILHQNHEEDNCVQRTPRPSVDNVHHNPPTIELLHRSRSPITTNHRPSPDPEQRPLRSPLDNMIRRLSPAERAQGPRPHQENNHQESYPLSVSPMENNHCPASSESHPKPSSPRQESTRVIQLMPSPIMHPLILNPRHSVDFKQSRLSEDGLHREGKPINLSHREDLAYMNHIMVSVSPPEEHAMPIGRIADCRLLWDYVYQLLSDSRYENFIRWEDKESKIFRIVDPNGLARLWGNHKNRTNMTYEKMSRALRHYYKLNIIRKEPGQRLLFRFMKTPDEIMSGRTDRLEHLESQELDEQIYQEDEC

GGCTCC
binding signal (ERF): 1.28 fold enrichment (6-mer frequency, TF over GST control) | binding signal (ETV3L): 1.27 fold enrichment (6-mer frequency, TF over GST control) | binding signal (ETS2): 1.21 fold enrichment (6-mer frequency, TF over GST control) | binding signal (SPDEF): 1.48 fold enrichment (6-mer frequency, TF over GST control) | binding signal (ETV7): 1.25 fold enrichment (6-mer frequency, TF over GST control) | binding signal (ELF5): 1.33 fold enrichment (6-mer frequency, TF over GST control) | binding signal (ETV3): 1.3 fold enrichment (6-mer frequency, TF over GST control) | binding signal (ETV6): 1.25 fold enrichment (6-mer frequency, TF over GST control)

AACGCT
binding signal (ERF): 1.26 fold enrichment (6-mer frequency, TF over GST control) | binding signal (ETV3L): 1.15 fold enrichment (6-mer frequency, TF over GST control) | binding signal (ETS2): 1.13 fold enrichment (6-mer frequency, TF over GST control) | binding signal (SPDEF): 1.2 fold enrichment (6-mer frequency, TF over GST control) | binding signal (ETV7): 1.24 fold enrichment (6-mer frequency, TF over GST control) | binding signal (ELF5): 1.19 fold enrichment (6-mer frequency, TF over GST control) | binding signal (ETV3): 1.24 fold enrichment (6-mer frequency, TF over GST control) | binding signal (ETV6): 1.27 fold enrichment (6-mer frequency, TF over GST control)

CTAAGT
binding signal (ERF): 1.13 fold enrichment (6-mer frequency, TF over GST control) | binding signal (ETV3L): 1.33 fold enrichment (6-mer frequency, TF over GST control) | binding signal (ETS2): 1.23 fold enrichment (6-mer frequency, TF over GST control) | binding signal (SPDEF): 1.3 fold enrichment (6-mer frequency, TF over GST control) | binding signal (ETV7): 1.29 fold enrichment (6-mer frequency, TF over GST control) | binding signal (ELF5): 1.17 fold enrichment (6-mer frequency, TF over GST control) | binding signal (ETV3): 1.21 fold enrichment (6-mer frequency, TF over GST control) | binding signal (ETV6): 1.27 fold enrichment (6-mer frequency, TF over GST control)

GCGCTT
binding signal (ERF): 1.42 fold enrichment (6-mer frequency, TF over GST control) | binding signal (ETV3L): 1.3 fold enrichment (6-mer frequency, TF over GST control) | binding signal (ETS2): 1.37 fold enrichment (6-mer frequency, TF over GST control) | binding signal (SPDEF): 1.2 fold enrichment (6-mer frequency, TF over GST control) | binding signal (ETV7): 1.34 fold enrichment (6-mer frequency, TF over GST control) | binding signal (ELF5): 1.31 fold enrichment (6-mer frequency, TF over GST control) | binding signal (ETV3): 1.42 fold enrichment (6-mer frequency, TF over GST control) | binding signal (ETV6): 1.33 fold enrichment (6-mer frequency, TF over GST control)

CCATTT
binding signal (ERF): 1.32 fold enrichment (6-mer frequency, TF over GST control) | binding signal (ETV3L): 1.25 fold enrichment (6-mer frequency, TF over GST control) | binding signal (ETS2): 1.41 fold enrichment (6-mer frequency, TF over GST control) | binding signal (SPDEF): 1.21 fold enrichment (6-mer frequency, TF over GST control) | binding signal (ETV7): 1.24 fold enrichment (6-mer frequency, TF over GST control) | binding signal (ELF5): 1.31 fold enrichment (6-mer frequency, TF over GST control) | binding signal (ETV3): 1.34 fold enrichment (6-mer frequency, TF over GST control) | binding signal (ETV6): 1.34 fold enrichment (6-mer frequency, TF over GST control)

ATTCTG
binding signal (ERF): 1.38 fold enrichment (6-mer frequency, TF over GST control) | binding signal (ETV3L): 1.28 fold enrichment (6-mer frequency, TF over GST control) | binding signal (ETS2): 1.31 fold enrichment (6-mer frequency, TF over GST control) | binding signal (SPDEF): 1.27 fold enrichment (6-mer frequency, TF over GST control) | binding signal (ETV7): 1.23 fold enrichment (6-mer frequency, TF over GST control) | binding signal (ELF5): 1.21 fold enrichment (6-mer frequency, TF over GST control) | binding signal (ETV3): 1.26 fold enrichment (6-mer frequency, TF over GST control) | binding signal (ETV6): 1.43 fold enrichment (6-mer frequency, TF over GST control)

TATGTA
binding signal (ERF): 1.36 fold enrichment (6-mer frequency, TF over GST control) | binding signal (ETV3L): 1.29 fold enrichment (6-mer frequency, TF over GST control) | binding signal (ETS2): 1.38 fold enrichment (6-mer frequency, TF over GST control) | binding signal (SPDEF): 1.35 fold enrichment (6-mer frequency, TF over GST control) | binding signal (ETV7): 1.35 fold enrichment (6-mer frequency, TF over GST control) | binding signal (ELF5): 1.26 fold enrichment (6-mer frequency, TF over GST control) | binding signal (ETV3): 1.25 fold enrichment (6-mer frequency, TF over GST control) | binding signal (ETV6): 1.28 fold enrichment (6-mer frequency, TF over GST control)
